{"source": "PubChem BioAssay AID2284122", "about": "(EPA ToxCast)", "note": "The source made the active and inactive calls. Rule for the calls: active = hit-call score of the fitted dose curve at least 0.9, where 1 is the maximum; inactive = score below 0.9.", "data": [{"biological_target": "human TRKA Receptor Tyrosine Kinase, NTRK1 (gene 4914) (UniProt P04629)", "sequence (P04629 whole entry, looked up)": "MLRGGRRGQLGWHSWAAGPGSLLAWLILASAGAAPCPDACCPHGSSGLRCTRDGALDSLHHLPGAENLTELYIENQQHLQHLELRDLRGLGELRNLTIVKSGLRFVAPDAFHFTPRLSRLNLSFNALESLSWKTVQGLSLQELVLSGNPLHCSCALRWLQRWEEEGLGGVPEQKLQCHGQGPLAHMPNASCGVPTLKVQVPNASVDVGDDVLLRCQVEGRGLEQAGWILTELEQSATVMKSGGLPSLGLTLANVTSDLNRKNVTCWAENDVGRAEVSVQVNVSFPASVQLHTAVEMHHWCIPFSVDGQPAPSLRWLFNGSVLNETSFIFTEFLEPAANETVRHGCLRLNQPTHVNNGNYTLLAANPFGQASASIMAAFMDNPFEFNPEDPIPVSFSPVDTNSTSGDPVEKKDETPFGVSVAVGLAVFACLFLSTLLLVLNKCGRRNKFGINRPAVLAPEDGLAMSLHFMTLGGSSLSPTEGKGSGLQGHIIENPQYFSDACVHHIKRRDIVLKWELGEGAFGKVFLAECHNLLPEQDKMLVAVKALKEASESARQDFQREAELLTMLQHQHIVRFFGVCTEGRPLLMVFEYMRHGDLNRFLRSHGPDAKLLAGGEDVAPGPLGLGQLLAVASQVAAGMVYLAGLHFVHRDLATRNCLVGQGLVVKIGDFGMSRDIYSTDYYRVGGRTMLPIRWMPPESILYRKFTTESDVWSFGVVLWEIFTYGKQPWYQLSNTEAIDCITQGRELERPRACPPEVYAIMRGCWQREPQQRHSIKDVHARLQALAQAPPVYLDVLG", "assay": "ERF_FR_ENZ_hNTRK1: Eurofins (ERF) Enzymatic Radiometric [Km ATP] KinaseProfiler LeadHunter Assay for human TRKA Receptor Tyrosine Kinase", "experimental": "ERF_FR_ENZ_hNTRK1 is a biochemical, single-readout assay that uses extracted gene-proteins in a cell-free assay. Measurements were taken 0.16 hour after chemical dosing in a 96-well plate. See TRKA Human RTK Kinase Enzymatic LANCE Assay [Km ATP], Cerep.ERF_FR_ENZ_hNTRK1 is an assay component calculated from the ERF_FR_ENZ_hNTRK1 assay. It is designed to measure enzyme activity using a type of enzyme reporter as detected by fluorescence intensity with LANCE technology.Data from the assay component ERF_FR_ENZ_hNTRK1 was analyzed at the assay endpoint, ERF_FR_ENZ_hNTRK1, in the positive analysis fitting direction relative to DMSO as the negative control and baseline of activity. Using a type of enzyme reporter, loss-of-signal activity can be used to understand changes in enzymatic activity as they relate to gene NTRK1. To generalize the intended target to other relatable targets, this assay endpoint is annotated to the kinase intended target family, where the subfamily is receptor tyrosine kinase.\nTrkA (h) is incubated with 8 mM MOPS pH 7.0, 0.2 mM EDTA, 250 uM […], 10 mM MgAcetate and [g- 33P]-ATP (specific activity and concentration as required). The reaction is initiated by the addition of the Mg/ATP mix. After incubation for 40 minutes at room temperature, the reaction is stopped by the addition of phosphoric acid to a concentration of 0.5%. An aliquot of the reaction is then spotted onto a filter and washed four times for 4 minutes in 0.425% phosphoric acid and once in methanol prior to drying and scintillation counting.Compound should be supplied in 100% DMSO.We require a stock solution at a concentration of at least 50x higher than the Final Assay Concentration of your cpd. A 10mM stock is also acceptable.When ordering fewer than 60 kinase assays, we need 120uL of 50x concentrated stock. For more than 60 assays, we need 420 uL of 50xcc stock. Please apply the conversion if you provide 10mM stock solution or compounds in powder form (pre-weighed is required) From 50 cpds supplied as solids, the TAT will be extended.", "values": [{"smiles": "COc1cc(CCC(=O)CC(=O)CCc2ccc(O)c(OC)c2)ccc1O", "outcome": "inactive"}, {"smiles": "O=C(/C=C/c1ccc(O)cc1)CC(=O)/C=C/c1ccc(O)cc1", "outcome": "inactive"}, {"smiles": "COc1cc(/C=C/C(=O)CC(=O)/C=C/c2ccc(O)c(OC)c2)ccc1O", "AC50": "3.85 µM (active)"}]}]}
